From PubChem
KB-V1 MDR tox – kills drug-selected multidrug resistant KB-V1 cells | KB-V1 MDR cells viability, CellTiter-Glo, 72 h | Potency, µM (series often up to 46.1 µM), most hits filed as cytotoxic | actives 3.4% (n = 400,000) | AID 1347076; note: potency is the fitted concentration of half-maximal effect; % is set by controls: 0 for no effect and ±100 for the full control effect; nearly all actives have a fitted effect of over 60% in size
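qHTS viability screen in drug-selected KB-V1 MDR cells: 72 h compound treatment at 37 degrees C, ATP luminescence end point.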
D3 ag – D3 dopamine receptor (human) agonism. D3R DiscoveRx beta-arrestin cells, luminescence, 90 min. max activation, %. actives 0.58% (n = 410,000). AID 652048; in the data active = max activation above about 30%; note: 0% is about no effect
Target sequence (P35462 whole entry, looked up): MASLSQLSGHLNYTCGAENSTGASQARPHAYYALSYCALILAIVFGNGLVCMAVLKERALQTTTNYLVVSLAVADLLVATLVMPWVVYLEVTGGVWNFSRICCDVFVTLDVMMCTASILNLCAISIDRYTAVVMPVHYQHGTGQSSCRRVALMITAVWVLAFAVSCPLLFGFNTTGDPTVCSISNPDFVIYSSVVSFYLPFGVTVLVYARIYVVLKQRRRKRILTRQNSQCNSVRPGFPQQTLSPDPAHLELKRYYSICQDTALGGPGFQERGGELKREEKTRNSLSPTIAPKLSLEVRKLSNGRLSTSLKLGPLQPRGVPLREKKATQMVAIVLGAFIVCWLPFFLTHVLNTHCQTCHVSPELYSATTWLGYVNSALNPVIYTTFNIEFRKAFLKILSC
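Cells at 1500/well, incubated overnight, then treated with pinned compounds (dopamine as control) for 90 min at 37 degrees C. DiscoveRx reagent added for 30 - 60 minutes at room temperature; luminescence read.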
KB-3-1 tox – kills parental KB-3-1 adenocarcinoma cells | KB-3-1 viability, CellTiter-Glo ATP luminescence, 72 h | actives 1.4% (n = 400,000) | AID 1347075 | Potency, µM (highest dose often 46.1 µM), usual class: cytotoxic; note: potency is the fitted concentration of half-maximal effect; % is set by controls: 0 for no effect and ±100 for the full control effect; nearly all actives have a fitted effect of over 60% in size
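Cells are dispensed, compounds pinned in, plates held at 37 °C for 72 h, then CellTiter-Glo is added and luminescence read after 10 minutes. Cell line: parental KB-3-1 in phenol-red-free DMEM, 10% FBS.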
D3 antag – D3 dopamine receptor (human) antagonism; actives 2.5% (n = 360,000); D3R cells, DiscoveRx beta-arrestin luminescence, antagonist mode; stronger effect = lower value; AID 652054; max response, negative = inhibition, %; in the data active = max response below about -50%; inconclusive = no clear call, values can overlap the other calls; note: % is set by controls: 0 for no effect and ±100 for the full control effect
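Cells plated overnight at 1500 cells/well, then exposed to library compounds with dopamine controls for 90 minutes at 37 degrees C. DiscoveRx reagent added for 30–60 minutes at room temperature; luminescence read, quantitative HTS format.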
MCF10A rereplic – induces DNA re-replication in MCF 10a normal breast cells | Potency, µM (series often up to 46.1 µM), for inactives: at the top dose activity, positive = re-replication, hits mostly activators | actives 2.9% (n = 350,000) | MCF 10A DNA re-replication, Hoechst nuclear intensity, 48 h | AID 624296; note: potency is the fitted concentration of half-maximal effect; % of control where 0% means no effect; nearly all actives have a fitted effect of over 50% in size
SW480 rerep – DNA re-replication induction in SW480 cells; actives 1.8% (n = 340,000); AID 624297; SW480 DNA re-replication, Hoechst DNA content imaging, 48 h; Potency, µM (titrated, usually from 46.1 µM), inactives show at the top dose re-replication activation, usual class: activators; note: potency is the fitted concentration of half-maximal effect; % of control where 0% means no effect; nearly all actives have a fitted effect of over 55% in size
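Compounds, transferred as 23 nL by pin tool, were incubated with cells for 48 hr; DNA content per nucleus was then quantified by Hoechst staining and fluorescence plate imaging.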
An asterisk follows results filed as active; i = inactive; ? = inconclusive; · = not tested or not shown; [ ] = remark or other dose. Rows were chosen to be rich in hits. Some 8.9% of all compounds tested hit in one or more screens of this group. Unless noted, calls come from the whole dose curve; as a rule, active = well fitted curve in the direction sought with a large enough effect; inconclusive = small, poorly fitted or top-dose-only effect, or another doubt; inactive = no such curve, though single readings can be large; an effect the other way counts as inactive or inconclusive.

SMILES | KB-V1 MDR tox | D3 ag | KB-3-1 tox | D3 antag | MCF10A rereplic | SW480 rerep
CCCCc1ccc(NC(=O)CSc2nc(=O)n(CCN(CC)CC)c3c2CCCC3)cc1 | 25.9µM* | -21.8 | ? | -19.6 | 25.6% | ?
COC(=O)C1=C(C)OC(N)=C(C#N)C1c1ccccc1 (centres undefined) | i | 0.6 | i | 17.4 | -3.5% | 1.1%
CC1CN(CCCSc2ccc(Cl)cc2)CC(C)O1 (centres undefined) | ? | -18.0 | i | -71.1* | 0.1% | -2.7%
O=C(N1CCOCC1)N1c2ccccc2Sc2ccccc21 | ? | -5.6 | i | -76.7* | -1.5% | 8.2%
COc1ccc(Cl)cc1C(=O)NCCS(=O)(=O)N1CCN(c2ccccc2OC)CC1 | · | 7.6 | · | · | · | ·
COc1cccc(-c2nc3c(C#N)c[nH]n3c2NC2CCCC2)c1OC | i | 7.8 | i | · | · | ·
COCCNC(=O)C(=O)Nc1ccc2nc3n(c(=O)c2c1)CCCCC3 | ? | 1.7 | ? | · | · | ·
COc1ccc(C(=O)Nc2ccc3c(c2)OCCO3)cc1 | ? | -1.4 | i | -14.4 | ? | 7.31µM*
CCN1CCN(CCOc2cccc(Cl)c2Cl)CC1 | i | 67.1* | i | ? | ? | ?
CCN(CC)CCNC(=O)c1c(O)c2cccc3c2n(c1=O)CCC3 | 0.731µM* | -9.7 | i | -18.1 | 20.6% | ?
Cn1c(CN2CCN(CC#N)CC2)c(C#N)c2ccccc21 | i | -1.1 | i | -12.9 | 16.5% | -0.3%
CC(C)[C@@H](C(=O)NCC1CCC(C(=O)O)CC1)n1nnc2ccccc2c1=O (some centres undefined) | i | -3.9 | i | -56.8* | 1.8% | -8.9%
CC1(C(=O)NC2CCN(Cc3ccccc3)CC2)CCN1Cc1cc2ccccc2o1 (centres undefined) | i | -11.2 | i | -77.5* | · | ·
Cc1ccc2c(c1)N(C(=O)c1ccc(F)cc1)C(C)(C)CC2(C)c1ccccc1 (centres undefined) | ? | 1.5 | ? | · | · | ·
COC(C[C@H](O)C[C@@H](O)COCc1ccccc1)OC | i | -3.1 | i | -106.9* | ? | 1.6%
CCOC(=O)c1c(N)n(-c2ccccc2CC)c2nc3ccccc3nc12 | ? | -15.9 | i | · | · | ·
CCOc1ccc(-c2cc(C(=O)NCc3cc(OC)cc(OC)c3)[nH]n2)c(C)c1 | i | -0.9 | i | -14.7 | · | ·
COc1ccc(C)cc1NC(=O)N(Cc1ccc(C)o1)C1CCN(C(C)=O)CC1 | i | 6.7 | i | · | · | ·
CCOC(=O)c1c(C)c(-c2ccccc2)n(CC(=O)NCCc2ccc(C)cc2)c1C | i | 3.8 | i | · | · | ·
Cc1ccc(C2CC(=O)n3nc(-c4ccc(Cl)cc4)nc3S2)cc1 (centres undefined) | i | -4.2 | i | · | · | ·
CCOc1ccccc1CNC(=O)C1CCCN(c2nnc(C)c3c(C)n(-c4ccccc4)nc23)C1 (centres undefined) | ? | 4.5 | ? | 90.5 | 14.6µM* | ?
COc1ccc(C(OC(=O)c2c(C)noc2C)C(=O)NC2CCCC2)cc1 (centres undefined) | 5.17µM* | 10.4 | i | 4.7 | -6.1% | -9.5%
COC(=O)c1ccc(NC(=O)N2CCN(Cc3cc(=O)n4nc(-c5ccc(C)cc5)sc4n3)CC2)cc1 | i | 0.3 | i | · | · | ·
Cc1ccc(NC(=O)C(Cc2ccccc2)NS(=O)(=O)c2ccc3c(c2)c(=O)n(C)c(=O)n3C)cc1 (centres undefined) | i | -11.4 | i | · | · | ·
O=S(=O)(c1ccc(Cl)c(NC(=S)N/N=C/c2ccc(O)cc2)c1)N1CCOCC1 | 20.6µM* | 5.6 | ? | -7.1 | ? | 18.4µM*
Cc1nn(Cc2ccccc2Cl)c2sc(C(=O)Nc3ccccc3N3CCOCC3)cc12 | ? | -17.6 | ? | 45.5 | 9.2µM* | 174.4%
CCCNCC(O)Cn1c2ccccc2n2c(=O)cc(C)c(C#N)c12 (centres undefined) | ? | 4.0 | i | 24.0 | 0.2% | -0.3%
CCN(CC)C(=O)CSc1nc2c(sc(=S)n2Cc2ccco2)c(=O)n1-c1ccccc1 | 8.2µM* | -1.2 | i | -1.9 | 4.9% | 12.8%
